L3MBTL1 block = blocks human L3MBTL1; Q9Y468; AlphaScreen L3MBTL1–H3K9me1 peptide binding; Potency, µM (highest dose often 57.1 µM), inactives show top-dose activity, negative = inhibition, actives largely listed as inhibitors; actives 0.66% (n = 230,000); AID 485360; further: on the % scale 0 is the no-effect control and ±100 the full control effect; nearly all actives have a fitted effect of over 60% in size
Target sequence (Q9Y468 whole entry, looked up): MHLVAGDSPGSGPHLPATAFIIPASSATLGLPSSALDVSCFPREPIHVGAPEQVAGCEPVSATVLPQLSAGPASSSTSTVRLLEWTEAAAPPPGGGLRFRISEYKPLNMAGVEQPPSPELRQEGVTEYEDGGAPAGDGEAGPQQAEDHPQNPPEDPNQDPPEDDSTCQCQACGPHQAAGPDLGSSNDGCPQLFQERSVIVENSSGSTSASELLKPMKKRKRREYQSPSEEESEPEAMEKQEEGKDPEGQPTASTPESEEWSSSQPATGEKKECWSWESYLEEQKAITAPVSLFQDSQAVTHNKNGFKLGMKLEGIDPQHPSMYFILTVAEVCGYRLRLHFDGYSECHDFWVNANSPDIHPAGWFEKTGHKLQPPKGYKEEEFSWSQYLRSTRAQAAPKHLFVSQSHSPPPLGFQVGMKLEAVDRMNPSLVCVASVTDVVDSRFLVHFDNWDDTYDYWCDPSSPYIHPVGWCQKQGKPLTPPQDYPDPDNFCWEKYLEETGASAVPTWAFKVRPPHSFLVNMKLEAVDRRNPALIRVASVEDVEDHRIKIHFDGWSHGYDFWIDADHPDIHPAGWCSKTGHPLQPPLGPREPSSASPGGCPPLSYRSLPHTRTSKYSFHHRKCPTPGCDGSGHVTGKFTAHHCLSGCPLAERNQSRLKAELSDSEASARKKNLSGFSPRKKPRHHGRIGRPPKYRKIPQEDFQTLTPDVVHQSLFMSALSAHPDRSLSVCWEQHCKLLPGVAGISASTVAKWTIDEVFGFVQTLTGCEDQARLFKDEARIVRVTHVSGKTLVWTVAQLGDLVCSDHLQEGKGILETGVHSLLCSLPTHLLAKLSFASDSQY
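L3MBTL1 (50 nM) pre-complexed 30 min with biotinylated H3(1-15)K9me1 peptide (75 nM), then compounds added for 30 min at room temperature; AlphaScreen streptavidin donor/nickel chelate acceptor beads (10 ug/mL final) read after 30 min dark incubation.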
HP1b binding inh = HP1-beta chromodomain-methylated histone interaction inhibition | P83916 | Potency, µM (highest dose often 114 µM), for the others: top-dose activity change, negative = inhibition, most hits filed as inhibitors | AlphaScreen HP1-beta / biotin-H3K9me3 peptide binding | actives 0.56% (n = 390,000) | AID 540317; further: nearly all actives have a fitted effect of over 70% in size
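HP1-beta protein (50 nM final) preincubated 30 min at room temperature with biotinylated H3(1-18)K9me3 peptide (50 nM) in PBS pH 7.4, 0.01% Tween-20, then compound added for 30 min. AlphaScreen streptavidin donor/nickel chelate acceptor beads (10 ug/mL final), 30 min dark, luminescence read.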
G9a inh = G9a (human) methyltransferase inhibition | Q96KQ7 | G9a H3K9 monomethylation, AlphaScreen, 2 h | Potency, µM (titrated, usually from 102 µM), without a hit: top-dose activity, negative = inhibition, actives largely listed as inhibitors | actives 8.8% (n = 350,000) | AID 504332; further: on the % scale 0 is the no-effect control and ±100 the full control effect; nearly all actives have a fitted effect of over 75% in size
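Chemiluminescent proximity detection of H3K9 monomethylation, read after 10 min bead incubation in the dark. Reaction: 20 nM G9a, 500 nM biotin-H3K9 peptide, 20 uM SAM cofactor, 2 h, room temperature, following 15 min enzyme-compound preincubation.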
JMJD2A Tudor = blocks the human JMJD2A Tudor domain; O75164; AlphaScreen JMJD2A-Tudor / H3K4me3 peptide binding; Potency, µM (top dose mostly 114 µM), for inactives: at the highest dose activity change, negative = inhibition, hits mostly inhibitors; actives 4.4% (n = 390,000); AID 504339; further: on the % scale 0 is the no-effect control and ±100 the full control effect; nearly all actives have a fitted effect of over 50% in size
BAZ2B block = BAZ2B (human) inhibition; Q9UIF8; AlphaScreen BAZ2B-H3K14Ac peptide displacement; Potency, µM (top dose mostly 114 µM), for the others: top-dose activity change, negative = inhibition, most hits filed as inhibitors; actives 4.4% (n = 360,000); further: on the % scale 0 is the no-effect control and ±100 the full control effect; nearly all actives have a fitted effect of over 60% in size
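Compounds, titrated to a top concentration of 110 uM, were incubated 30 min at room temperature with preformed BAZ2B/acetyl-K14 H3 peptide complex (50 nM each). Proximity signal was measured by AlphaScreen after 20 min with beads.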
Sfp PPTase inh = inhibitors of Bacillus subtilis Sfp phosphopantetheinyl transferase | Q9F4F7 | Biochemical Sfp PPTase activity, qHTS | Potency, µM, without a hit: largest response in the series, negative = inhibition, usual class: inhibitors | actives 3.5% (n = 310,000);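 further: the enzyme is Sfp with the accession as filed and its product quenches rhodamine fluorescence; 0% = enzyme reaction without inhibitor and -100% = no enzyme wells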
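Sfp 15 nM + cpd, 15 min RT; start w/ rhodamine-CoA 5 uM, BHQ-2-YbbR 12.5 uM (final); 50 mM Hepes pH 7.6, 10 mM MgCl2, 0.01% NP-40, 0.01% BSA; read 525/598 nm at 0 and 30 min.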
An asterisk follows results filed as active; ? = inconclusive; . = not tested or not shown; [ ] = another dose, or the depositor's remark. In the library only some 12% were active in any assay of this set; here they are far more common. The call rests on the fitted dose curve; in most records, active means well fitted curve in the direction sought with a large enough effect; inconclusive means small, poorly fitted or top-dose-only effect, or another doubt; inactive means no such curve, though single readings can be large; an effect the other way counts as inactive or inconclusive. Potency means the concentration at half of the fitted maximal effect.

SMILES	L3MBTL1 block	HP1b binding inh	G9a inh	JMJD2A Tudor	BAZ2B block	Sfp PPTase inh
C=CCNC(=O)COC(=O)c1c2c(nc3ccccc13)CCC2	.	?	39.8µM*	28.2µM*	50.1µM*	6.7%
CCOc1ccc(OCCOCCn2ccnc2)cc1	.	?	?	8.91µM*	79.4µM*	-7.6%
O=C(NC1CCCCC1)C(=S)NCc1ccccc1	16.6%	75.9%	-9.3%[12.7 µM]	37.3%	-5.0%	4.3%
COC(=O)c1ccccc1NC(=S)NC(=O)COc1ccccc1Cl	-5.1%	27.5%	?	-12.5%	5.3%	15.9%
O=C(O)Cn1cc(/C=c2/sc3nc4ccccc4n3c2=O)c2ccccc21	.	?	50.1µM*	56.2µM*	?	-23.2%
CCOc1ccc(NC(=O)C(=O)NCCc2ccccc2)cc1	.	37.4%	9.0%[59 µM]	2.3%	-1.0%	.
NC(=O)c1cccc(N)c1	.	.	12.9%[59 µM]	.	.	-6.6%
CN(CCOCCOc1ccc(F)cc1)Cc1ccccc1	-3.8%	?	?	12.6µM*	79.4µM*	?
NNC(=O)c1cc2ccccc2cc1O	15.0%	7.0%	18.0%[59 µM]	-17.9%	9.9%	16.9%
CC1CCCCC1NS(=O)(=O)c1ccc(S(=O)(=O)NCc2ccncc2)cc1 (stereo not given)	52.4%	26.5%	17.8µM*	-11.5%	?	4.0%
COc1cccc(N(C(=O)c2snc(C(N)=O)c2N)C(C(=O)NCC2CCCO2)c2cccs2)c1 (stereo not given)	.	-13.1%	35.5µM*	-26.4%	-3.0%	-1.0%
O=C(NN1C(=O)CSC1=S)c1cccnc1	.	11.6%	50.1µM*	?	?	56.2µM*
CCN(C(=O)CSc1nnc(Nc2cccc(C)c2C)s1)C1CCS(=O)(=O)C1 (stereo not given)	-1.6%	12.3%	-5.9%[59 µM]	-10.3%	-1.1%	14.6%
CC(=O)NS(=O)(=O)c1ccc(NC(=S)Nc2ccccc2)cc1	3.2%	50.2%	1.8%	8.6%	-3.7%	11.6%
O=C(CCC(=O)N1CCN(c2ccccc2F)CC1)N1CCN(c2ccc(F)cc2)CC1	1.4%	-2.6%	9.9%	5.1%[57.1 µM]	-17.6%	9.0%
CN(CC(=O)Nc1ccc(Cl)c(Cl)c1)C1CCCCC1	9.8%	?	22.4µM*	22.4µM*	-28.1%	-20.7%
COC(=O)c1ccc(CSc2nc3ccc(S(N)(=O)=O)cc3[nH]2)cc1	.	4.7%	5.9%	-18.9%	?	-3.6%
Cc1ccc2sc(N(CCN(C)C)C(=O)c3ccc4ccccc4c3)nc2c1C	.	67.8%	.	?	?	?
COC(=O)/C(C#N)=C/c1c(N2CCN(C)CC2)nc2ccccn2c1=O	.	8.0%	-12.9%[2.33 µM]	-4.4%	2.9%	16.1%
Cc1cc(C)n(NC(=S)NC2CCCC2)c(=O)c1C#N	0.4%	33.3%	-2.4%	11.2µM*	-14.2%	-3.4%
CCc1nnc(NC(=O)CSc2nc(-c3ccc(F)cc3)cc(-c3ccccc3)c2C#N)s1	10.7%	24.8%	3.16µM*	-13.4%	-3.0%	31.6µM*
COc1cc(C(=O)NCC(=O)NC(C)c2ccc(-n3ccnc3)cc2)cc(OC)c1OC (stereo not given)	0.0%	1.6%	-39.6%	-8.1%	7.5%	.
CN1CCN(C(=S)NCCc2ccccc2)CC1	-6.4%	56.2µM*	6.31µM*	4.47µM*	44.7µM*	-21.5%
O=C(CCNC(=O)N1CCn2c1nc1ccccc12)NCc1ccccc1	.	37.5%	10.2%	14.8%	-8.0%	13.8%
O=C(c1ccccc1)N1CCN(Cc2c[nH]c3ccccc23)CC1	-2.3%	47.7%	3.1%[59 µM]	-7.9%	2.5%	13.1%
CSc1ccc(S(=O)(=O)NCC(=O)OCC(=O)N2CCCCC2C)cc1[N+](=O)[O-] (stereo not given)	4.3%	27.7%	-29.2%	-11.7%	7.9%	.
COC(=O)c1cccc(-c2ccc(C(c3c(C)[nH][nH]c3=O)c3c(C)[nH][nH]c3=O)o2)c1	-16.2%	?	2.24µM*	56.2µM*	39.8µM*	8.91µM*

Screens: PubChem BioAssay, National Center for Advancing Translational Sciences (NCATS)
